This passage reports z-score and composite z-score results from PubChem BioAssay.

Experiment [1] is described as follows: resazurin metabolic signal in HepG2 cells – cell-based, resazurin fluorescence, 24 h, PK04 Diversity Set, profiling panel (AID 1172). The settings on record: HepG2 viability, higher = more signal.
The nature of experiment [2]: budding yeast growth changes without added modifier – OD600, strain BY4716, 24 h, basal condition, primary screen (AID 1173). The settings on record: S. cerevisiae BY4716 growth, OD600, 24 h; higher = more signal, called active from +8 up or from −8 down.
Experiment [3] is described as follows: viability profiling in MM1S myeloma cells – cell-based, resazurin fluorescence, basal, 24 h, PK04 Diversity Set, profiling panel (AID 1174).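 Note: MM1S multiple myeloma cell line.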 As to conditions: higher = more signal, called active from +8 up or from −8 down.
For experiment [4], the target named is Dihydroorotate dehydrogenase (quinone), mitochondrial (Plasmodium falciparum (isolate 3D7)) (UniProt Q08210). Description: inhibition of P. falciparum DHODH – biochemical, C-terminal His tag, absorbance 600 nm, primary screen (AID 1175).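 Note: recombinant parasite enzyme with a five histidine tag at its C terminus.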 As to conditions: PfDHODH enzyme, DCIP absorbance 600 nm; higher = more signal, called active from +8 up or from −8 down.
A short description of experiment [5]: inhibition of PAO1 biofilm formation – strain PAO1, LB-PBS medium, absorbance 600 nm, primary screen (AID 1176). As to conditions: P. aeruginosa PAO1 growth/biofilm, A600, 12 h; higher = more signal.
Experiment [6] in a line: growth modulation of vineyard yeast isolate – strain RM11-1a, OD600, basal, 24 h, primary screen (AID 1177).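 Note: cultures grown under basal conditions with no added stressor.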 The settings on record: S. cerevisiae RM11-1a growth, OD600, 24 h; higher = more signal, called active from +8 up or from −8 down.
The nature of experiment [7]: growth of efflux-deficient E. coli DRC39 – strain DRC39, OD650, 24 h, E. coli filamentation inducers, primary screen (AID 1178).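 Note: growth measured as culture turbidity by optical density at 650 nm.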 The settings on record: E. coli DRC39 acrAB, higher = more signal, called active from +8 up or from −8 down.
Experiment [8] is described as follows: growth of efflux-deficient E. coli DRC39 – strain DRC39, OD650, 48 h, E. coli filamentation inducers, primary screen (AID 1179).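 Note: screen aims at cell division blockers that make cells filament.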 The settings on record: E. coli DRC39 delta-acrAB growth, higher = more signal, called active from +8 up or from −8 down.
Experiment [9] in a line: viability profiling in RPMI8226 myeloma cells – cell-based, resazurin fluorescence, basal, 24 h, PK04 Diversity Set, profiling panel (AID 1180).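 Note: RPMI8826 multiple myeloma cell line at 5000 cells per well.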 As to conditions: higher = more signal.
Experiment [10] deals with E3 ubiquitin-protein ligase XIAP (Homo sapiens) (UniProt P98170). Description: small molecules binding XIAP protein – biophysical, small-molecule microarray, fluorescence 635 nm, primary screen (AID 1181).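 Note: score merges 667 nm emission and signal to noise over triplicate slides.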 As to conditions: higher = more signal.
In experiment [11] the test system is XIP peptide (Xip251-270) binding. Description: XIP fragment 251-270 binding compounds – biochemical, small-molecule microarray, fluorescence 635/667 nm, 0.1 µg/mL protein, primary screen (AID 1182). The settings on record: fluorescent protein binding, 635 nm, higher = more signal, called active from +8 up or from −8 down.
Experiment [12] relates to XIP peptide (Xip251-270). Nature of the experiment: compounds binding XIP fragment 251-270 – biochemical, small-molecule microarray, fluorescence 635/667 nm, 0.5 µg/mL protein, primary screen (AID 1183). The settings on record: fluorescence 635 nm, higher = more signal.
Experiment [13] in a line: blood-stage malaria parasite viability loss – strain 3D7, DAPI fluorescence, 100 nL, primary screen (AID 1184).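 Note: parasites grown inside human red blood cells in medium with human serum.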 As to conditions: P. falciparum 3D7 growth, 3 d, higher = more signal.
Experiment [14] deals with Homeobox protein Hox-A13 (Mus musculus) (UniProt Q62424). Nature of the experiment: disruptors of Hoxa13 oligonucleotide interaction – biochemical, fluorescence polarization, labeled oligonucleotide, primary screen (AID 1185). As to conditions: Hoxa13:DNA binding, 15 min, higher = more signal, called active from +8 up or from −8 down.
Experiment [15] in a line: blockers of DNA damage checkpoint Chk1 activation – imaging, HeLa, hydroxyurea, phospho-Chk1 antibody, percent positive cells, primary screen (AID 1186). The settings on record: hydroxyurea-induced phospho-Chk1 immunofluorescence imaging, higher = more signal.
Experiment [16] can be described thus: blockers of DNA damage checkpoint Chk1 activation – imaging, HeLa, hydroxyurea, phospho-Chk1 nuclear intensity, primary screen (AID 1187). The settings on record: hydroxyurea-induced phospho-Chk1 immunofluorescence imaging, higher = more signal.

Values joined by “and” are separate entries in the source; they are usually repeats but may differ in a detail not shown here. Equal values may be shown once. Active and inactive are the calls of the source. Unless noted, the rule behind the calls is not given here.

E3 ubiquitin-protein ligase XIAP (Homo sapiens), sequence (P98170 whole entry, looked up, the tested form may be a part): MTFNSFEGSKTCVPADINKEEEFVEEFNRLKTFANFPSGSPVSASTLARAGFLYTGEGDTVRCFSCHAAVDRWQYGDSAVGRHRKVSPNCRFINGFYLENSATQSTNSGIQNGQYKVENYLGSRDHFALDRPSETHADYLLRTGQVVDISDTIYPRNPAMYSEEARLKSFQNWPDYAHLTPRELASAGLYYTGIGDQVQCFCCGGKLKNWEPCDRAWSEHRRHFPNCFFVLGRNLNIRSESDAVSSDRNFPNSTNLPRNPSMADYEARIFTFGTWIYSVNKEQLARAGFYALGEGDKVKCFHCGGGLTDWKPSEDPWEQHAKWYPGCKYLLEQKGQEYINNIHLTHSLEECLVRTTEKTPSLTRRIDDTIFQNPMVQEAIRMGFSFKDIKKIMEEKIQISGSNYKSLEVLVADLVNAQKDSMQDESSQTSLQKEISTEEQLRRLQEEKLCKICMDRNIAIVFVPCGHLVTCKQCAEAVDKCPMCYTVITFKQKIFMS
Homeobox protein Hox-A13 (Mus musculus), sequence (Q62424 whole entry, looked up): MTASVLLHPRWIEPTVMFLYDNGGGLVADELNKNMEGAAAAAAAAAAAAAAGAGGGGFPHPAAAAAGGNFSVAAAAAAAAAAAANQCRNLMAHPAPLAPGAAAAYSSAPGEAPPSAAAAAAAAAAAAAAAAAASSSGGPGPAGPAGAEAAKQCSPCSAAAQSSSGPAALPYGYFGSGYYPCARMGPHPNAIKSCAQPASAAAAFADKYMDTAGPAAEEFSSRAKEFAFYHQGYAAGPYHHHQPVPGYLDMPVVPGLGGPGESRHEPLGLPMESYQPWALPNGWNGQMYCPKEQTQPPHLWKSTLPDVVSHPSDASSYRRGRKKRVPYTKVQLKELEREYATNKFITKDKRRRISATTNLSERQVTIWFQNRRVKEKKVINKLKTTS
Dihydroorotate dehydrogenase (quinone), mitochondrial (Plasmodium falciparum (isolate 3D7)), sequence (Q08210 whole entry, looked up): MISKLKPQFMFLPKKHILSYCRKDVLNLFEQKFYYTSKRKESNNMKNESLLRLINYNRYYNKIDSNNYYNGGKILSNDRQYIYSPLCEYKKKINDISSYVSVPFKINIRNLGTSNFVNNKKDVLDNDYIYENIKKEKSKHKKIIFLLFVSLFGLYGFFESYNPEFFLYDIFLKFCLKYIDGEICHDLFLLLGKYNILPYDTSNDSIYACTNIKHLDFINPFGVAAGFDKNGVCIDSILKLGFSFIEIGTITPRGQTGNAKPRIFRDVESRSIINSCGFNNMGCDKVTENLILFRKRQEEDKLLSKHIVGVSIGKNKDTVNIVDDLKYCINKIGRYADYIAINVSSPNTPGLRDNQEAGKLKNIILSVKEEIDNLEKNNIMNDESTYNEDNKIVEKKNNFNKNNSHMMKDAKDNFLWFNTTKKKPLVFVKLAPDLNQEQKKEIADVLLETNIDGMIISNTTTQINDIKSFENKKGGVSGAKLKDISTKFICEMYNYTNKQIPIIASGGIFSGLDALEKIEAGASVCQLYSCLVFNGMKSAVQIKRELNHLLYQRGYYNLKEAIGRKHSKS

Take `C=CCN(C(=O)C1N(CCCCCCO)C(=O)C2C(C(=O)O)C3C=CC21O3)c1ccc(OC)cc1` (stereo not given): the z-score in experiment [1] is 0.831 and 0.525; in experiment [2], -2.35 (inactive) and -2.45 (inactive); in experiment [3], 1.04 (inactive) and -0.294 (inactive); in experiment [5], -0.401 (inactive); in experiment [6], -1.53 (inactive) and -0.292 (inactive); in experiment [7] it was 1.15 (inactive) and 0.43 (inactive). Further, the z-score in [8] is 1.16 (inactive) and 0.716 (inactive); in experiment [9], 1.37 and 0.372; in experiment [13] it was -0.424 and 0.0379; in [14], -1.08 (inactive) and -0.0174 (inactive); in [15] it was -0.598 (inactive) and -0.471 (inactive); in [16] it was -0.451 (inactive) and -0.198 (inactive). Moreover, the composite z-score was -1.78 (inactive) and -2.48 (inactive) in experiment [4]; -0.0492 and 0.0972 in experiment [10]; 1.14 (inactive) and 1.15 (inactive) in experiment [11]; -2.27 and -0.654 in experiment [12].
Regarding `C=C[C@H](C)[C@H](O)c1ccc(O)c2ccccc12`, the z-score is 0.26 and 0.0956 in experiment [1]; -8.01 (active) and -8.42 (active) in [2]; -0.709 (inactive) and -0.107 (inactive) in [3]; 1.32 (inactive) and 1.45 (inactive) in [5]; -1.6 (inactive) and -2.52 (inactive) in experiment [6]; 1.06 (inactive) and 1.82 (inactive) in [7]. Besides, the z-score in experiment [8] is 1.31 (inactive) and 1.91 (inactive); in experiment [9] it was -0.54 and 0.1; in [13], 0.138 and 0.719; in experiment [14] it was -3.07 (inactive) and -2.91 (inactive); in experiment [15], -1.1 (inactive) and -1.31 (inactive); in experiment [16] it was -0.114 (inactive) and -0.271 (inactive). Further, the composite z-score in experiment [4] was -1.87 (inactive) and -1.49 (inactive); in experiment [10], -0.0659 and 0.116; in [11], -0.389 (inactive) and -0.742 (inactive); in experiment [12], -0.236 and 0.788.
Take `C=CCN(CCCCC)C(=O)C1N(c2c(Cl)cccc2CO)C(=O)C2C(C(=O)O)C3C=CC21O3` (stereo not given): the z-score in experiment [1] is -1.63 and -0.873; in experiment [2], 0.0191 (inactive) and -0.402 (inactive); in [3], -1.48 (inactive) and -0.932 (inactive); in experiment [5] it was -0.441 (inactive) and -0.578 (inactive); in experiment [6], 0.501 (inactive) and 0.477 (inactive); in experiment [7], -0.957 (inactive) and -1.11 (inactive). Moreover, the z-score in experiment [8] is -0.992 (inactive) and -1.16 (inactive); in [9], -1.52 and -1.3; in experiment [13], -1.2 and -1.04; in experiment [14], -2.42 (inactive) and -0.615 (inactive); in [15] it was -0.672 (inactive) and 0.433 (inactive); in experiment [16] it was -0.669 (inactive) and 0.367 (inactive). Moreover, the composite z-score in experiment [4] is 0.564 (inactive) and -1.24 (inactive); in [10] it was -0.237 and -0.0414; in experiment [11], -0.421 (inactive) and -0.228 (inactive); in experiment [12], -0.416 and -1.42.
In the case of `C=CCN(Cc1ccccc1)C(=O)C(c1cccs1)N(C(=O)/C=C\C(=O)O)c1ccc(CCO)cc1` (stereo not given), the z-score in [1] is -0.42 and -0.633; in experiment [2] it was 0.0593 (inactive) and -0.0181 (inactive); in experiment [3] it was -0.0351 (inactive) and -0.273 (inactive); in experiment [5], -0.208 (inactive) and 0.233 (inactive); in experiment [6], 0.374 (inactive) and 0.514 (inactive); in experiment [7], 0.866 (inactive) and 0.736 (inactive). The z-score in experiment [8] was 0.722 (inactive) and 0.609 (inactive); in experiment [9], 0.565 and -0.122; in experiment [13], -0.0763 and 0.331; in experiment [14], 0.603 (inactive) and 0.423 (inactive); in experiment [15], 0.141 (inactive) and 0.581 (inactive); in experiment [16] it was 0.404 (inactive) and 0.592 (inactive). The composite z-score in [4] is -0.866 (inactive) and -0.0473 (inactive); in experiment [10], -0.0987 and 0.035; in experiment [11], -0.37 (inactive) and 0.164 (inactive); in experiment [12] it was -0.468 and 0.61.
Consider `CCOC(=O)C[C@H]1[C@H](OC(=O)c2ccccc2-c2ccccc2)[C@@H](NC(=O)Cc2ccc(OC)cc2)c2cc(OCCCO)ccc2N1C(=O)Cc1ccc(OC)cc1`, for which the z-score in experiment [1] is 1.5 and 0.156; in experiment [2] it was 0.324 (inactive) and 0.67 (inactive); in [3], 0.783 (inactive) and 0.0875 (inactive); in experiment [5], 0.531 (inactive); in experiment [6], 0.6 (inactive) and 0.0342 (inactive); in experiment [7], 1.56 (inactive) and -0.539 (inactive). Further, the z-score was 0.949 (inactive) and -0.39 (inactive) in [8]; 0.844 and 0.125 in experiment [9]; -1.83 and -1.26 in experiment [13]; -0.622 (inactive) and -3.3 (inactive) in experiment [14]; -0.901 (inactive) and 0.898 (inactive) in [15]; -0.496 (inactive) and 0.836 (inactive) in experiment [16]. Further, the composite z-score was 1.08 (inactive) and 0.343 (inactive) in [4]; 0.202 and -0.188 in experiment [10]; 0.645 (inactive) and -0.44 (inactive) in experiment [11]; 0.0988 and -0.0465 in experiment [12].
